PubChem BioAssay AID1671192 (National Center for Advancing Translational Sciences (NCATS), 2021)
Inconclusive results are not listed. Calls of active or inactive are those of the source. Calls come from the whole dose curve; as a rule, active = well fitted curve in the direction sought with a large enough effect; inconclusive = small, poorly fitted or top-dose-only effect, or another doubt; inactive = no such curve, though single readings can be large or run the other way.

Biological target: Polyunsaturated fatty acid lipoxygenase ALOX15 (Homo sapiens) (UniProt P16050)
Sequence (P16050 whole entry, looked up): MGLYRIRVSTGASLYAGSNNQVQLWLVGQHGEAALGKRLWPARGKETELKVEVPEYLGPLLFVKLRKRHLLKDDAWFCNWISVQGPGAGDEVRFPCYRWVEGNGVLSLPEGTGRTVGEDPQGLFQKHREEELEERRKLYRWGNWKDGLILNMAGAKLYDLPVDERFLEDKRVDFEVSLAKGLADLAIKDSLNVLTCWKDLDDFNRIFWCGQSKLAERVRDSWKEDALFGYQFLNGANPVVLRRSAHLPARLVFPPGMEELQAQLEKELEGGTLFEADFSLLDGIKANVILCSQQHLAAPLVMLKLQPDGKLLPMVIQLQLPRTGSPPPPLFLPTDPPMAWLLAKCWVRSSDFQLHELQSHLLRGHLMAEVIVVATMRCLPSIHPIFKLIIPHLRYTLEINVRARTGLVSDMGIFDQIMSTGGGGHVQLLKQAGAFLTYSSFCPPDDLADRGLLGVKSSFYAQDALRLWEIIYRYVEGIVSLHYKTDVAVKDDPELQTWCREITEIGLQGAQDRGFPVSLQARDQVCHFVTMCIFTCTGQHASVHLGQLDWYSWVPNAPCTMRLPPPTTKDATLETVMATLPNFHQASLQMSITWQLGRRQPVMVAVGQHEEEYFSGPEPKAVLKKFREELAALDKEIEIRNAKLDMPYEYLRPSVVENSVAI
Assay: Counterscreen qHTS for inhibitors of human arachidonate 12S-lipoxygenase (ALOX12): ALOX15 Assay
Procedure, shortened: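 Purified human ALOX15 (15hLO-1) at 40 nM in 25 mM HEPES, 0.01% Triton X-100, pH 7.5, preincubated with compound 15 min at RT. Then 50 uM arachidonic acid for 30 min; hydroperoxide detected by Fe-xylenol orange as the 573/405 nm absorbance ratio.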

| SMILES | outcome |
| --- | --- |
| CCc1ccccc1CN1CCCC12Cc1ccccc1CNC2=O (stereo not drawn) | inactive |
| O=C(O)c1cccc(-c2cnc3ccccc3c2)c1 | inactive |
| N#Cc1cccc(CN2CCCC(c3nc4ccc(F)cc4c(=O)[nH]3)C2)c1 (stereo not drawn) | inactive |
| C[S+](=O)([O-])N1CC2ON=C(C(=O)NCCc3ccc(Cl)cc3)C2C1 (stereo not drawn) | inactive |
| COc1ccc(C(=O)N2CCOC3(CCN(C(=O)CN)CC3)C2)cc1 | inactive |
| O=C1NCc2ccccc2CC12CCN(Cc1cccc(Br)c1)C2 (stereo not drawn) | inactive |
| NCC(=O)N1Cc2ccccc2CC12CCCN(C(=O)c1ccccc1)C2 (stereo not drawn) | inactive |
| CN1CC(=O)N(C2CCNCC2)Cc2c1ncnc2N1CCCC(O)C1 (stereo not drawn) | inactive |
| O=C1NCc2ccccc2CC12CCCN2Cc1ccc(Cl)s1 (stereo not drawn) | inactive |
| O=C1NCc2ccccc2CC12CCN(Cc1ccc(Cl)cc1)CC2 | inactive |
| CCN1CCCC12Cc1ccccc1CN([S+](C)(=O)[O-])C2 (stereo not drawn) | inactive |
| CC(=O)NCCC(=O)N1Cc2ccccc2CC2(CCCN(CC3CCNC3)C2)C1 (stereo not drawn) | inactive |
| NCC(=O)N1CCC2(CC1)CN(C(=O)c1ccc(Cl)cc1)CCO2 | inactive |
| CS(=O)(=O)N1CCC2(CC1)CN(Cc1ccc(O)cc1)Cc1ccccc1O2 | inactive |
| CN1CCC(C(=O)N2Cc3ccccc3CC3(CCCCN3CC3CCNCC3)C2)CC1 (stereo not drawn) | inactive |
| CC(=O)Nc1ccc(CN2CC3(C2)C(=O)Nc2ccccc23)cc1 | inactive |
| CCN1CCC(c2nc3ccc(C)cc3c(=O)[nH]2)CC1 | inactive |
| CN1CC(=O)N(C2CCNCC2)Cc2c1ncnc2N1CCCC1CO (stereo not drawn) | inactive |
| O=C1c2ccccc2CN1C1CCN(Cc2ccc(C(F)(F)F)cc2)CC1 | inactive |

| SMILES | outcome |
| --- | --- |
| O=C(c1ccccn1)N1CCc2nc(C3CC3)nc(-c3ccc(Cl)cc3)c2C1 | inactive |
| CC(C)c1nc2c(c(-c3ccc(Cl)cc3)n1)CCN(C(=O)c1ccc3c(c1)OCO3)CC2 | inactive |
| c1ccc2c(CN3CC(Oc4ccc5c(c4)OCO5)C3)cccc2c1 | inactive |
| c1ccc(CN2CC(Oc3ccc4c(c3)OCO4)C2)cc1 | inactive |
| Cc1noc(C)c1C(=O)N1CCN(c2ccc(Cl)nn2)C(=O)C1 | inactive |
| Cc1ccc(-c2ccccc2CN)c(C)c1 | inactive |
| CN1CC(=O)N(C2CCCNCC2)Cc2c1ncnc2N1CCSCC1 (stereo not drawn) | inactive |
| O=C(N1CCCCC1)N1CCN(c2ccc(Cl)nn2)C(=O)C1 | inactive |
| FC(F)(F)c1cccc(C2=NOC3(CCN(Cc4ccccc4)C3)C2)c1 (stereo not drawn) | inactive |
| O=C(O)CCCC(=O)N1Cc2ccccc2CC2(CCCN(Cc3ccncc3)C2)C1 (stereo not drawn) | inactive |
| O=S(=O)(c1ccccc1)N1Cc2ccccc2CC2(CCN(Cc3cccnc3)C2)C1 (stereo not drawn) | inactive |
| CCc1ccc(CN2CCCC3(Cc4ccccc4CNC3=O)C2)s1 (stereo not drawn) | inactive |
| CC(=O)N1CCCN(c2ncnc3c2CN(C2CCNCC2)C(=O)CN3C)CC1 | inactive |
| CCNc1ncnc2c1CN(C1CCCNCC1)C(=O)CN2C (stereo not drawn) | inactive |
| CC(C)CNC(=O)c1cc(C2CC2)nc2onc(C3CCNCC3)c12 | inactive |
| CN(C)CCCC(=O)N1Cc2ccccc2CC2(CCCCN2CC2CCNCC2)C1 (stereo not drawn) | inactive |
| CN1CC(=O)N(C2CCCNC2)Cc2c(NCCO)ncnc21 (stereo not drawn) | inactive |
| Cn1nc(C2CCNC2)c2c(C(=O)NCc3ccc(F)cc3)cc(C3CC3)nc21 (stereo not drawn) | inactive |
| CCC(CC)Nc1ncnc2c1CN(C1CCCNCC1)C(=O)CN2C (stereo not drawn) | inactive |
